Experimental findings from PubChem BioAssay AID763 (NMMLSC, 2007) are described below.

Calls of active or inactive are those of the source. The rule behind the calls is not given here.

The target in the test is fMet-Leu-Phe receptor (Homo sapiens) (UniProt P21462). Kind of test: FPR1 fluorescent ligand binding inhibitors, SAR follow-up, selectivity assay for FPRL1 ligand SAR project, cell-based, single concentration (AID 763). The following applies: FPR1-expressing cells, active compounds read high; at 5.4 µM unless noted.
fMet-Leu-Phe receptor (Homo sapiens), sequence (P21462 whole entry, looked up): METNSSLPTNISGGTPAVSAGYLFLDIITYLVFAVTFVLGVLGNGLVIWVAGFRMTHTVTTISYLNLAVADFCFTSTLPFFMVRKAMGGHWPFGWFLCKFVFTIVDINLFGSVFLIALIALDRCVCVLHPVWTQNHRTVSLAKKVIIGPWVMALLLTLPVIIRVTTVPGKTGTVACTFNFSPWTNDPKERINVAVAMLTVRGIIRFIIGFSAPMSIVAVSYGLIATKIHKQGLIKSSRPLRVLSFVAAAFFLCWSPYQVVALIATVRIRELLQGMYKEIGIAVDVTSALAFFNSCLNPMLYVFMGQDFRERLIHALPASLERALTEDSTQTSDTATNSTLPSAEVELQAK
Take `O=C(O)CCC(=O)N1CCN(c2nc(-c3ccccc3)c3cc([N+](=O)[O-])ccc3n2)CC1`: the inhibition (as a rule, the change of the read-out against control, counted positive when it falls) is -0.6% [at 5.1 µM] (inactive).

As to `Fc1ccc(-c2cc(C(F)(F)F)nc(N3CCN(c4ccc(F)cc4)CC3)n2)cc1`, the inhibition is -2% [at 5.3 µM] (inactive). Regarding `COc1ccc(-c2cn3cccnc3n2)cc1NC(=O)c1ccc(Cl)cc1`, the inhibition was -0.5% [at 5.9 µM] (inactive). Consider `COc1ccc(-c2cc(C(F)(F)F)nc(N3CCN(Cc4ccccc4)CC3)n2)cc1`, for which the inhibition is -2.6% [at 5.2 µM] (inactive).

`COc1ccc(-c2cn3cccnc3n2)cc1NC(=O)c1ccc(Br)o1`: the inhibition is 0.9% (inactive). `COc1ccc(-c2cn3cccnc3n2)cc1NC(=O)c1ccc(C(C)(C)C)cc1`: the inhibition was 5.7% [at 5.6 µM] (inactive). Turning to `FC(F)(F)c1cc(-c2ccccc2)nc(N2CCN(c3cccc(Cl)c3)CC2)n1`, the inhibition is -2.5% [at 5.3 µM] (inactive). As for `COc1ccc(-c2cn3cccnc3n2)cc1NC(=O)c1ccccc1OC`, the figure is 3.8% [at 5.9 µM] (inactive); as for `O=C(N1CCN(c2nc(-c3ccccc3)c3cc([N+](=O)[O-])ccc3n2)CC1)C(F)(F)F`, -1.2% [at 5.2 µM] (inactive). The same measure for `Cc1ccc2nc(N3CCN(C(=O)CCC(=O)O)CC3)nc(-c3ccccc3)c2c1`: 5.7% [at 5.5 µM] (inactive); for `Brc1ccc2nc(N3CCN(c4ccccc4)CC3)nc(-c3ccccc3)c2c1`: 0.6% [at 5 µM] (inactive); for `O=C(c1ccccc1)N1CCN(c2nc(-c3ccccc3)c3cc([N+](=O)[O-])ccc3n2)CC1`: -6% [at 5.1 µM] (inactive). For `CCCC(CCC)C(=O)Nc1cc(-c2cn3cccnc3n2)ccc1OC`, the inhibition was -2% [at 6.1 µM] (inactive). The same measure for `COc1cccc(-c2cc(C(F)(F)F)nc(N3CCN(c4ccccc4OC)CC3)n2)c1`: -2.3% [at 5 µM] (inactive); for `Cc1c(-c2cccc(NC(=O)C(C)(C)C)c2)nc2ncccn12`: 4.9% [at 7.2 µM] (inactive).

As to `Clc1cccc(-c2nc(N3CCN(C4CCCCC4)CC3)nc3c2COc2ccccc2-3)c1`, the inhibition is -4.5% [at 4.8 µM] (inactive). As for `O=C(c1ccccc1)N1CCN(c2nc(-c3ccccc3)c3ccccc3n2)CC1`, the inhibition is 1.8% [at 5.6 µM] (inactive). Regarding `Clc1cccc(-c2nc(N3CCN(Cc4ccccc4)CC3)nc3c2COc2ccccc2-3)c1`, the inhibition was 5.3% [at 4.7 µM] (inactive). Turning to `Cc1ccc2nc(N3CCN(C(=O)CCCC(=O)O)CC3)nc(-c3ccccc3)c2c1`, the inhibition was -4.8% [at 5.3 µM] (inactive). The same measure for `Cc1ccc(-c2cc(C(F)F)nc(N3CCN(c4ccccc4)CC3)n2)cc1`: -2.2% [at 5.8 µM] (inactive); for `Cc1ccc(C(=O)N2CCN(c3nc(-c4ccccc4)c4cc(Br)ccc4n3)CC2)cc1`: -4.3% [at 4.6 µM] (inactive); for `COc1ccc(-c2cc(C(F)(F)F)nc(N3CCN(c4ccccc4)CC3)n2)cc1OC`: 54.8% [at 5 µM] (active). As for `COc1ccc(-c2cn3cccnc3n2)cc1NC(=O)c1cccc(OC)c1OC`, the inhibition was -0.2% [at 5.5 µM] (inactive). In the case of `CCOc1cc(C(=O)Nc2cc(-c3cn4cccnc4n3)ccc2OC)cc(OCC)c1OCC`, the inhibition was 0% [at 4.7 µM] (inactive). The same measure for `COc1ccc(-c2cn3cccnc3n2)cc1NC(=O)CSCc1ccccc1`: -0.7% [at 5.5 µM] (inactive); for `COc1cccc(-c2cc(C(F)(F)F)nc(N3CCN(C(c4ccccc4)c4ccccc4)CC3)n2)c1`: 2.6% [at 4.4 µM] (inactive); for `CCOC(=O)N1CCN(c2nc(-c3ccc(F)cc3)cc(C(F)(F)F)n2)CC1`: 0.3% [at 5.6 µM] (inactive).

For the compound `CCC(=O)Nc1cc(-c2cn3cccnc3n2)ccc1OC`, the inhibition was 5% [at 7.5 µM] (inactive). As to `COc1ccc(-c2cn3cccnc3n2)cc1NC(=O)c1cc(C)cc(C)c1`, the inhibition was -0.5% [at 6 µM] (inactive). The same measure for `O=C(O)CCC(=O)N1CCN(c2nc(-c3ccccc3Cl)c3cc(Br)ccc3n2)CC1`: 2.5% [at 4.4 µM] (inactive); for `COc1ccc(-c2cn3cccnc3n2)cc1NC(=O)c1ccc(C(F)(F)F)cc1`: 3.7% (inactive). In the case of `Cc1ccccc1N1CCN(c2nc(-c3ccccc3)c3cc(Br)ccc3n2)CC1`, the inhibition was 3.5% [at 4.8 µM] (inactive). As for `COc1ccc(-c2cc(C(F)(F)F)nc(N3CCN(C(c4ccccc4)c4ccccc4)CC3)n2)cc1OC`, the figure is -2.6% [at 4.2 µM] (inactive).
